# From PubChem
# Rab9 promoter act = qHTS Assay for Rab9 Promoter Activators; Potency, µM (titrated, usually from 9.22 µM), usual class: activators; Huh7 Rab9 promoter-luciferase reporter, luminescence, 24 h; 2.8% of 320,000 active; also: nearly all actives have a fitted effect of over 60% in size
#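 Steps: seed 1500 Huh7 Rab9-luc cells per well, rest 2 h at 37 °C; add compound in DMSO; incubate 24 h; add luciferase reagent, 10 min ambient; read luminescence.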
# ELG1 genotoxic = qHTS screen for small molecules that induce genotoxicity in human embryonic kidney (HEK293T) cells expressing luciferase-tagged ELG1 | HEK293T ELG1-luciferase reporter, luminescence, 16 h | Potency, µM (top dose mostly 46 µM), most hits filed as activators | AID 504466, 2011 | 1.3% of 330,000 active; also: nearly all actives have a fitted effect of over 60% in size
#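 16 hr compound incubation (37 °C, 5% CO2) of HEK293T cells carrying luciferase-tagged ELG1; luciferase then measured by ONE-Glo luminescence after 30 min at RT.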
# KinaseGlo FLuc = Counterscreen for Luciferase (Kinase-Glo TM) Inhibition. Luciferin 4-monooxygenase (Photuris pensylvanica), Q27757. Kinase-Glo luciferase, ATP luminescence, 8 min. Potency, µM (highest dose often 38.3 µM), hits mostly inhibitors. 0.28% of 200,000 active. AID 1379, 2008; also: nearly all actives have a fitted effect of over 60% in size
#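 Recombinant Kinase-Glo luciferase, 10 uM ATP (linear range), luciferin; imidazole pH 7.2 / KCl / MgCl2 / Tween / BSA buffer; 8 min RT; luminescence.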
# FLuc counter = qHTS profiling assay for firefly luciferase inhibitor/activator using purifed enzyme and Km concentrations of substrates (counterscreen for miR-21 project); Luciferin 4-monooxygenase (Photinus pyralis), P08659; purified FLuc, Km substrates, luminescence inhibition; Potency, µM (doses to about 57.5 µM), most hits filed as inhibitors; 6.9% of 360,000 active; also: nearly all actives have a fitted effect of over 55% in size
# Target sequence (P08659 whole entry, looked up): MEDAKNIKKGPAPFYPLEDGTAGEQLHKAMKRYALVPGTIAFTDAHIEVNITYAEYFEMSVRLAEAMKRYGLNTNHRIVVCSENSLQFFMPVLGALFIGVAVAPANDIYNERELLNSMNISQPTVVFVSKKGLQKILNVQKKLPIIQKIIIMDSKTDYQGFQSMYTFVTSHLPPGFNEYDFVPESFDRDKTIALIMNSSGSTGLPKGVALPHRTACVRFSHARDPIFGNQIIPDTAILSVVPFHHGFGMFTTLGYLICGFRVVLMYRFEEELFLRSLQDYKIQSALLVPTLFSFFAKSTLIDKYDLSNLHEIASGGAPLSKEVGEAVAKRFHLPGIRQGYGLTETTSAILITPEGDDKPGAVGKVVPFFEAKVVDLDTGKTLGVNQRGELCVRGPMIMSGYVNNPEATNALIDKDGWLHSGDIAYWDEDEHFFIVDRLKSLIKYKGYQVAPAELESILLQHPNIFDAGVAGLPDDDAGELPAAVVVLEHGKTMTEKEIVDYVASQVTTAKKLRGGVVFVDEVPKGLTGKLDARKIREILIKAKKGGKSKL
#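 Purified P. pyralis luciferase, 10 nM final, with Km-level 10 uM D-luciferin and 10 uM ATP in 50 mM Tris acetate pH 7.5, 10 mM Mg acetate, 0.01% Tween-20, 0.05% BSA; 6-point qHTS titration about 60 µM downward; luminescence read.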
# SMN2 splice up = qHTS Assay for Enhancers of SMN2 Splice Variant Expression. HEK293 SMN2-luciferase splicing reporter, luminescence, 30-36 h. Potency, µM (doses to about 46.1 µM), hits mostly activators. 2.8% of 210,000 active; also: nearly all actives have a fitted effect of over 55% in size
#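 HEK293 cells carry an SMN2 minigene-luciferase reporter in which exon 7 inclusion puts luciferase in frame. Cells were seeded at 2000 cells/well, attached for 10-12 hours, then exposed to compounds for 30-36 hours at 37C before ONE-Glo luminescence.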
# NPC1 promoter act = qHTS Assay for NPC1 Promoter Activators | Huh7 NPC1 promoter luciferase reporter, 24 h | Potency, µM (doses to about 9.22 µM), hits mostly activators | 2.4% of 320,000 active; also: nearly all actives have a fitted effect of over 60% in size
#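 Luciferase expression driven by the NPC1 promoter was measured in stably transfected Huh7 cells after a 24 h compound incubation, using a luciferase reagent and a luminescence read.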
# Numbers stand for hits; n = inactive; u = inconclusive; x = no result shown; [ ] = dose if it differs, or a comment. Only some compounds are listed: those with a hit (about 7.5% of all), similar ones and a draw of the others. Calls follow the shape of the dose curve; as a rule, active = well fitted curve in the direction sought with a large enough effect; inconclusive = small, poorly fitted or top-dose-only effect, or another doubt; inactive = no such curve, though single readings can be large; an effect the other way counts as inactive or inconclusive.
SMILES,Rab9 promoter act,ELG1 genotoxic,KinaseGlo FLuc,FLuc counter,SMN2 splice up,NPC1 promoter act
O=C(NNC(=O)c1cc(-c2ccccc2)nc2ccccc12)c1csc(N2CCOCC2)n1,n,n,x,u,x,n
Cc1c[n+](CC(=O)c2ccccc2)cs1,n,n,x,n,x,n
N[C@@H](Cc1nn[nH]n1)C(=O)O,x,x,n[7.66 µM],x,n[9.22 µM],x
CC(C)(C)C(=O)Nc1cccc(-c2nc3ccccc3[nH]2)c1,n,n,n,15µM,n,n
CC1CCN(CCNC(=O)C2CCCN(S(=O)(=O)c3cccc4nsnc34)C2)CC1 (centres undefined),n,n,x,n,x,n
Cc1cccc(/C=N/n2c(C)nnc2C)c1,n,n,n,n,n,n
CC(=O)c1cc2c(cc1NS(=O)(=O)c1cccc(C(=O)O)c1)OCO2,n,n,x,n,x,n
CCOC(=O)Cc1csc(NC(=O)Nc2cccc(OC)c2)n1,n,n,x,15.1µM,x,n
Cc1ccc(NC(=O)/C=C/c2ccc3c(c2)OCO3)nc1,2.5µM,u,n,2.1µM,2.8µM,2.5µM
CCCC(=O)Nc1ccc(NC(=O)Cc2ccccc2)cn1,n,n,n,n,n,n
Cc1ccc(NC(=O)c2ccc3c(c2)C(=O)N(Cc2cccnc2)C3=O)c(C)c1,n,n,n,n,n,n
CC(=O)c1csc(COc2ccc(Cl)cc2)n1,0.79µM,u,x,24µM,x,0.89µM
COc1cccc(C(=O)/C=C/c2ccc(OCC#N)c(OC)c2)c1,n,n,n,u,n[1.84 µM],n
COc1ccc(/C=C(/C(=O)c2cccs2)N2C=CC=CC2=C(C#N)C#N)cc1,n,u,x,13µM,x,n
CN(C)CCSc1nnc(-c2ccccc2)o1,n,13µM,n,u,10µM,n
COc1cc(Cl)ccc1OCc1cc(C(=O)N2CCCC(OC)C2)no1 (centres undefined),1.8µM,5.8µM,x,5.4µM,x,2µM
O=C(CCS(=O)(=O)c1ccccc1)Nc1nc2c(s1)COc1ccccc1-2,n,n,n,n,n,n
CN(CC(=O)Nc1ccc(Cl)c(Cl)c1)C(=O)c1cccc2cccnc12,n,n,x,n,x,n
COc1cccc(OCc2cc(C(=O)N3CCN(C4CCCC4)CC3)no2)c1,n,n,x,n,x,n
COc1ccc(C(=O)NCC(=O)OCC(=O)NCc2ccc3c(c2)OCO3)cc1,x,n,x,x,x,x
CCN(CC(=O)Nc1ccc(NC(C)=O)cc1)C(=O)c1ccccc1SCC(=O)N1CCCC1,n,n,x,n,x,n
O=C(c1ccc(F)cc1)c1ccc(N2CCCCC2)cc1,2.5µM,u,x,6.7µM,x,2.8µM
COc1ccc(C(=O)NCCc2nnc3ccc(SCC(=O)N4CCCC4)nn23)cc1,n,n,x,n,x,n
Fc1ccc(Nc2nc(SCc3cccc(Cl)c3)nc3ccccc23)cc1,x,x,x,n,x,x
Fc1ccc(CSc2ccc(-c3cccs3)nn2)cc1,u,u,n,u,5.01µM,u
SMILES,Rab9 promoter act,ELG1 genotoxic,KinaseGlo FLuc,FLuc counter,SMN2 splice up,NPC1 promoter act
N/C(=N\OC(=O)Cc1ccccc1)c1ccccn1,n,n,n,16.9µM,n,n
O=C(N/N=C/c1ccc(Br)o1)c1ccc2c(c1)OCCO2,3.2µM,u,n,6µM,11µM,3.2µM
Cc1cccc(-n2c(C)cc(/C=C3\NC(=O)NC3=O)c2C)c1,n,u,x,6.75µM,x,n
Cc1ccc(C(=O)OCC(=O)c2ccccc2)cc1,0.562µM,0.58µM,x,1.9µM,x,0.316µM
Cc1cccc(NC(=O)Cc2c(F)cccc2Cl)n1,3.2µM,u,x,15µM,x,2.5µM
O=C(NCCc1cccnc1)C1CCC(=O)N(Cc2ccc(Cl)cc2)C1 (centres undefined),n,n,x,n,x,n
O=C(Nc1ccc(NC(=O)c2ccco2)nc1)c1ccccn1,0.71µM,u,10µM,6µM,14µM,0.45µM
CCOc1ccc(N=c2scc(-c3ccc(OC)cc3)n2CCO)cc1,n,n,n,n,n,n
COC(=O)C1=C(C)NC(=O)/C1=C\c1cc(C)n(-c2ccc(F)cc2)c1C,n,n,n,19µM,n,n
Cc1ccc(-n2nc(C)c3c2OC(N)=C(C#N)C3c2ccc(C)o2)cc1 (centres undefined),n,n,n,u,n,n
O=C(c1cc(-c2ccco2)nc2ccccc12)N1CCN(c2ccc(F)cc2)CC1,n,n,n,19µM,n,n
CCSc1nc(-c2ccc(Cl)cc2)nc2c1Cc1c(CO)cnc(C)c1O2,x,x,x,n,x,x
CC(C)(CO)CNC(=O)CCc1nnc(-c2ccc(-c3ccccc3)cc2)o1,n,n,x,24µM,x,n
CCOc1ccc(-c2cccc(NC(=O)c3ccco3)c2)nn1,n,n,x,21.3µM,x,n
COc1cccc(CN2CC(C(=O)NCCCn3cccn3)CCC2=O)c1 (centres undefined),n,n,x,n,x,n
CC1(C)Cc2c(sc(NC(=S)NC(=O)c3ccccc3)c2C(=O)O)CO1,n,n,n,u,n,n
CC(=O)Nc1cc(-c2nn(C)c(=O)c3ccccc23)ccc1N1CCCCC1,n,n,n,n,n,n
COc1ccc(NC(=O)c2ccc(-c3csc(C)n3)cc2)cc1,2.8µM,u,x,2.4µM,x,u
COc1ccc(-n2c(C)cc(C(=O)CN3C(=O)c4ccccc4C3=O)c2C)cc1,n,n,n,15µM,n,n
C=CCN=C(NC#N)SCc1ccccc1,n,n,n,n,n,n
CC1CCCN(C(=O)c2ccc(-c3ccccc3Cl)o2)C1 (centres undefined),2.5µM,15µM,x,8.5µM,x,3.5µM
Cc1ccc(-c2nnc(-c3cccc(Br)c3)o2)cc1,u,8.2µM,n,4.8µM,13µM,u
Cc1cc(C(=O)COc2cccc(-n3cnnn3)c2)c(C)n1-c1ccccc1,n,n,n,3.01µM,n,n
COc1ccc2oc(=Nc3cccc(F)c3)c(C(N)=O)cc2c1,n,n,n,n,n,n
CC(C)(C)n1ncc2c(=O)n(CC(=O)Nc3ccccc3)cnc21,n,n,n,n,n,n
SMILES,Rab9 promoter act,ELG1 genotoxic,KinaseGlo FLuc,FLuc counter,SMN2 splice up,NPC1 promoter act
CCOC(=O)c1nncc(-c2ccccc2)n1,n,n,x,n,x,n
COCCNc1c(-c2cc3ccc(C)c(C)c3[nH]c2=O)nc2ccccn12,0.708µM,u,n,3.38µM,x,2.51µM
COc1cc(OC)cc(C(=O)OCC(=O)c2cc(C)n(CC3CCCO3)c2C)c1 (centres undefined),n,n,x,6.7µM,x,n
Cc1onc(-c2ccccc2Cl)c1-c1nc(-c2ccncc2)no1,n,n,n,n,n,n
CC(=O)Nc1cccc(-c2nc3ccc(NC(C)=O)cc3s2)c1,0.89µM,u,n,3µM,13µM,3.2µM
c1ccc(-c2cn3nc4c(nc3n2)CCCC4)cc1,0.13µM,0.13µM,14µM,0.3µM,0.5µM,0.11µM
COc1ccc(NC(=O)CCOc2ccccc2)cc1,4.47µM,u,n,16.9µM,u,3.16µM
O=C(NCCc1csc(-c2ccc(Cl)cc2)n1)c1ccco1,n,n,x,n,x,n
Cc1ccccc1-c1nc(-c2cccnc2)no1,u,u,n,11µM,u,u
